Results filed as inconclusive are left out. Values without a mark were called inactive. Active and inactive are the calls of the source. Calls come from the whole dose curve; as a rule, active = well fitted curve in the direction sought with a large enough effect; inconclusive = small, poorly fitted or top-dose-only effect, or another doubt; inactive = no such curve, though single readings can be large; an effect the other way counts as inactive or inconclusive.

Experiment [1] can be described thus: qHTS of pediatric cancer cell lines to identify multiple opportunities for drug repurposing: Primary screen for LAN-5 cells (AID 1347100).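 For activity change, negative = cytotoxic: plate controls were DMSO neutral control for no effect and bortezomib positive control for full effect.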 Note: potency is the fitted concentration of half-maximal effect. In outline:
(§1)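 Cells (500-1,000/well) in growth media were settled 5 h at 37 degrees C, then given compounds for 48 h. Viability was read as CellTiter-Glo luminescence. Primary runs used MIPE at 11 points (0.78 nM-46 µM) and NPC at 8 points (0.59 nM-46 µM); follow-ups used 11 points.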
(In qHTS, concentration-response curves come from the screen itself.)

The nature of experiment [2]: qHTS of pediatric cancer cell lines to identify multiple opportunities for drug repurposing: Primary screen for BT-12 cells (AID 1347101).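 For activity change, negative = cytotoxic: plate controls were DMSO for no effect and bortezomib positive control for full effect.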 Note: nearly all actives have a fitted effect of over 25% in size. Note: potency is the fitted concentration of half-maximal effect. In outline:
(§2)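 Cells (500-1,000/well) rested 5 h, then received compounds for 48 h; metabolically active cells were measured by CellTiter-Glo luminescence. Final concentrations spanned up to 46 µM (MIPE, 11-point) or 0.59 nM-46 µM (NPC, 8-point) in primary screens, 11-point in follow-ups.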

Experiment [3] is described as follows: qHTS of pediatric cancer cell lines to identify multiple opportunities for drug repurposing: Primary screen for Rh18 cells (AID 1347102). For activity change, negative = cytotoxic: % is set by controls: 0 for no effect and ±100 for the full control effect. Note: nearly all actives have a fitted effect of over 65% in size. Note: potency is the fitted concentration of half-maximal effect. Summed up: as §1
Experiment [4] in a line: qHTS of pediatric cancer cell lines to identify multiple opportunities for drug repurposing: Primary screen for OHS-50 cells (AID 1347103).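 For activity change, negative = cytotoxic: plate controls were DMSO neutral control for no effect and bortezomib positive control for full effect.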 Note: nearly all actives have a fitted effect of over 40% in size. Note: potency is the fitted concentration of half-maximal effect. Summed up:
as §2

The nature of experiment [5]: qHTS of pediatric cancer cell lines to identify multiple opportunities for drug repurposing: Primary screen for RD cells (AID 1347104).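 For activity change, negative = cytotoxic: plate controls were DMSO for no effect and bortezomib for full effect.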 Note: nearly all actives have a fitted effect of over 55% in size. Note: potency is the fitted concentration of half-maximal effect. In outline:
(§3)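 Quantitative HTS format: each compound titrated (MIPE 11 points from 0.78 nM, NPC 8 points from 0.59 nM) onto cells plated 5 hours earlier. After 48 h at 37 degrees C, CellTiter-Glo luminescence was recorded.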

Experiment [6] is described as follows: qHTS of pediatric cancer cell lines to identify multiple opportunities for drug repurposing: Primary screen for MG 63 (6-TG R) cells (AID 1347105). For activity change, negative = cytotoxic: % is set by controls: 0 for no effect and ±100 for the full control effect. Note: nearly all actives have a fitted effect of over 50% in size. Note: potency is the fitted concentration of half-maximal effect. In outline: as §3
A short description of experiment [7]: qHTS of pediatric cancer cell lines to identify multiple opportunities for drug repurposing: Primary screen for control Hh wild type fibroblast cells (AID 1347106).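 Note: series mostly up to about 46 µM; % is set by controls: 0 for no effect and ±100 for the full control effect; a drop in luminescence marks cytotoxicity and a rise apparent proliferation; nearly all actives have a fitted effect of over 55% in size.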 In outline: as §1
The nature of experiment [8]: qHTS of pediatric cancer cell lines to identify multiple opportunities for drug repurposing: Primary screen for Rh30 cells (AID 1347107). Note: series mostly up to about 46 µM; % is set by controls: 0 for no effect and ±100 for the full control effect; nearly all actives have a fitted effect of over 75% in size. In outline: as §1
A short description of experiment [9]: qHTS of pediatric cancer cell lines to identify multiple opportunities for drug repurposing: Primary screen for Rh41 cells (AID 1347108).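 Note: series mostly up to about 46 µM; luminescence drop marks cytotoxic hits; nearly all actives have a fitted effect of over 70% in size.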 Summed up:
as §3

As to `CC[C@@H](CO)NCCN[C@@H](CC)CO`, the Potency entry in experiment [1], in experiment [2], in experiment [3], in [4], in experiment [5] and in experiment [6] was “inactive” in each case. The Potency result in [7], in experiment [8] and in experiment [9] was “inactive” each time.

`N[C@H](Cc1c[nH]c2ccccc12)C(=O)O`: the Potency entry in [1], in experiment [2], in experiment [3], in experiment [4], in experiment [5] and in experiment [6] was “inactive” each time. Besides, the Potency result in [7] and in experiment [8] was “inactive” throughout.

As for `O=C1OC2(c3ccc(O)cc3Oc3cc(O)ccc32)c2ccccc21`, the Potency result in experiment [1], in [2], in experiment [3], in experiment [4], in [5] and in experiment [6] was “inactive” throughout. For the same compound, the Potency entry in experiment [7] and in experiment [8] was “inactive” each time.

Regarding `CNC(=O)CN(CCN(CCN(CC(=O)[O-])CC(=O)NC)CC(=O)[O-])CC(=O)[O-].O.[Gd+3]`, the Potency entry in experiment [1], in experiment [2], in experiment [3], in experiment [4], in experiment [5] and in [6] was “inactive” in each case. The Potency entry in experiment [7] and in experiment [8] was “inactive” throughout.

As for `CC(C)n1nc(-c2cc3cc(O)ccc3[nH]2)c2c(N)ncnc21`, the Potency in experiment [1] was 8.41 µM (active); in experiment [2], 1.23 µM (active); in [3], 6.68 µM (active); in experiment [4] it was 0.437 µM (active); in [5] it was 8.41 µM (active); in experiment [6], 1.68 µM (active).

For `CC(C)COC(=O)c1ccc(N)cc1`, the Potency result in experiment [1], in [2], in experiment [3], in experiment [4], in [5] and in [6] was “inactive” each time. Besides, the Potency entry in experiment [7] was “inactive”.

Take `NCCCC[C@H](N[C@@H](CCc1ccccc1)C(=O)O)C(=O)N1CCC[C@H]1C(=O)O`: the Potency result in [1], in experiment [2], in experiment [3], in experiment [4], in experiment [5] and in experiment [6] was “inactive” in each case. Moreover, the Potency entry in [7] and in experiment [8] was “inactive” in each case.

In the case of `CN1C(CCl)Nc2cc(Cl)c(S(N)(=O)=O)cc2S1(=O)=O` (stereo not given), the Potency result in experiment [1], in experiment [2], in experiment [3], in experiment [4], in experiment [5] and in [6] was “inactive” in each case. Moreover, the Potency result in [7], in experiment [8] and in experiment [9] was “inactive” throughout.

For `CCOC(=O)COc1ccc2c(C)c(CCN(CC)CC)c(=O)oc2c1Cl`, the Potency entry in experiment [1], in experiment [2], in [3], in experiment [4], in experiment [5] and in experiment [6] was “inactive” in each case. The Potency entry in [7], in [8] and in [9] was “inactive” each time.

With `O=C1c2ccccc2C(=O)C1c1ccccc1`, the Potency result in experiment [1], in experiment [2], in [3], in experiment [4], in experiment [5] and in experiment [6] was “inactive” throughout. For the same compound, the Potency result in experiment [7], in [8] and in experiment [9] was “inactive” throughout.

Regarding `c1ccc(CNCCNCc2ccccc2)cc1`, the Potency result in [1], in [2], in experiment [3], in experiment [4], in [5] and in experiment [6] was “inactive” in each case. In addition, the Potency result in experiment [7], in experiment [8] and in experiment [9] was “inactive” each time.

`CC(=O)OCC(=O)NCCCOc1cccc(CN2CCCCC2)c1`: the Potency result in [1], in experiment [2], in [3], in experiment [4], in experiment [5] and in experiment [6] was “inactive” each time. Moreover, the Potency result in experiment [7], in [8] and in [9] was “inactive” each time.

For the compound `O=C1OCCN1/N=C/c1ccc([N+](=O)[O-])o1`, the Potency result in [1], in [2], in experiment [3], in experiment [4], in [5] and in [6] was “inactive” each time. Besides, the Potency entry in experiment [7] and in [8] was “inactive” throughout.

On to `Nc1ccc(/C=C/c2ccc(N)cc2S(=O)(=O)O)c(S(=O)(=O)O)c1`, for which the activity change, negative = cytotoxic in experiment [1] is 21.1% [at 0.597 µM]; in experiment [2] it was 16.8% [at 0.745 µM]; in experiment [3], 24% [at 0.597 µM]; in [4], 19.6% [at 0.73 µM]; in experiment [5], 13.1% [at 0.597 µM]; in experiment [6], 9.42% [at 0.597 µM]. Also, the activity change, negative = cytotoxic is -3.6% [at 0.597 µM] in experiment [7] and 24.6% [at 0.597 µM] in [8].

For `Cc1ccc(C(=O)C(C)CN2CCCCC2)cc1` (stereo not given), the Potency result in experiment [1], in experiment [2], in [3], in experiment [4], in experiment [5] and in experiment [6] was “inactive” throughout. Besides, the Potency result in experiment [7], in [8] and in [9] was “inactive” throughout.

Consider `CCOc1ccc(NC(=O)CC(C)O)cc1` (stereo not given), for which the Potency entry in experiment [1], in experiment [2], in experiment [3], in experiment [4], in experiment [5] and in [6] was “inactive” each time. For the same compound, the Potency result in [7], in experiment [8] and in experiment [9] was “inactive” throughout.

Regarding `CN(C)CC/C=C1/c2ccccc2COc2ccc(CC(=O)O)cc21`, the Potency result in [1], in [2], in experiment [3], in experiment [4], in experiment [5] and in experiment [6] was “inactive” each time. For the same compound, the Potency entry in experiment [7], in experiment [8] and in [9] was “inactive” throughout.

As for `CC(C)(C)CC(C)(C)c1ccc(OCCOCC[N+](C)(C)Cc2ccccc2)cc1`, the Potency was 21.1 µM (active) in experiment [1]; 8.71 µM (active) in experiment [2]; 10.6 µM (active) in [3]; 6.17 µM (active) in [4]; 26.6 µM (active) in experiment [5]; 26.6 µM (active) in [6].

As to `CCCCC1=NC2(CCCC2)C(=O)N1Cc1ccc(-c2ccccc2-c2nn[nH]n2)cc1`, the Potency entry in experiment [1], in experiment [2], in experiment [3], in experiment [4], in experiment [5] and in experiment [6] was “inactive” throughout. Moreover, the Potency result in experiment [7], in experiment [8] and in experiment [9] was “inactive” in each case.

In the case of `O=C(O)CNC(=O)c1ccccc1`, the Potency result in experiment [1], in experiment [2], in [3], in experiment [4], in [5] and in experiment [6] was “inactive” throughout. In addition, the Potency entry in experiment [7], in experiment [8] and in experiment [9] was “inactive” in each case.

On to `Cc1c(N(C)CS(=O)(=O)O)c(=O)n(-c2ccccc2)n1C`, for which the Potency entry in [1], in experiment [2], in experiment [3], in experiment [4], in [5] and in [6] was “inactive” in each case. For the same compound, the Potency result in experiment [7], in experiment [8] and in experiment [9] was “inactive” throughout.

The values above are taken from PubChem BioAssay (NCATS).
